# According to publication PMC4336329 (PLoS ONE, 2015):
# Screen size: about 310,000 compounds; about 14,000 (4.5%) showed an effect of 50% or more. Effects have a minus sign here. The full list was thinned out, with strong results kept by preference.
# Biological target: human ether-à-go-go-related gene (hERG) potassium channel (human, UniProt Q12809)
# Assay: primary screen, population patch clamp on CHO cells stably expressing hERG; higher = less effect of the substance
# 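Also: peak tail current of the secondary pulse compared with the same well before compound.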
# human ether-à-go-go-related gene (hERG) potassium channel, sequence (Q12809 whole entry, looked up): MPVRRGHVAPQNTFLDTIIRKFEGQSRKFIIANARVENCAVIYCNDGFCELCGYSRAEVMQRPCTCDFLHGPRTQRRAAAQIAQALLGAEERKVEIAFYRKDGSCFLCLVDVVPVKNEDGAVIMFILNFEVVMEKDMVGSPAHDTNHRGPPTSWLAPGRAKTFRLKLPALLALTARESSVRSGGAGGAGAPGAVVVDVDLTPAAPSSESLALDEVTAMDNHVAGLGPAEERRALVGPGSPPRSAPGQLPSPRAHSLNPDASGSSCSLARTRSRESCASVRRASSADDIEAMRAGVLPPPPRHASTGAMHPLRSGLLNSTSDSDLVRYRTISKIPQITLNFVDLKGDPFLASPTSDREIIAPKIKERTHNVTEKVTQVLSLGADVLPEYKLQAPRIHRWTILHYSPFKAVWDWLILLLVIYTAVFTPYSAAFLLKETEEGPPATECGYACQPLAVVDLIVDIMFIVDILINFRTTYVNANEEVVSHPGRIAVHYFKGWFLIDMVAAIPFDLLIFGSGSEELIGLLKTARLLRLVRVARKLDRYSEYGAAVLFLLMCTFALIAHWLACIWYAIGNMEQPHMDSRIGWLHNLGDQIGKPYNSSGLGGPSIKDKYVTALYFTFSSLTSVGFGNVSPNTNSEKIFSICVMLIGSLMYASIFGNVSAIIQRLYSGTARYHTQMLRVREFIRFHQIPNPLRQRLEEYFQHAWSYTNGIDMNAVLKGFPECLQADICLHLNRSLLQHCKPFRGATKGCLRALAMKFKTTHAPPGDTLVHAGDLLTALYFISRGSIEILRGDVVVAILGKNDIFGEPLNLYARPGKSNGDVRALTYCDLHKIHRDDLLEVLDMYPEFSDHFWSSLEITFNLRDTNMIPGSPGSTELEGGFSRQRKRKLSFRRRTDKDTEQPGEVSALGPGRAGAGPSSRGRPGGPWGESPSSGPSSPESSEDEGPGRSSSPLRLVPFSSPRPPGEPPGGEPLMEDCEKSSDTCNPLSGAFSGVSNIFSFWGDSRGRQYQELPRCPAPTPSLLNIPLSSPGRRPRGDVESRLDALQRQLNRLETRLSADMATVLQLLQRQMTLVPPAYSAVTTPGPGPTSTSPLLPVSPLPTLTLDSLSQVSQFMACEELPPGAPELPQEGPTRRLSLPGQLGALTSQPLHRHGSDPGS
row,Compound,"hERG current change (%, negative = inhibition) at 10uM"
1,Cc1ccc(N(Cc2ccccc2)C(=O)c2ccc(Cl)c(S(=O)(=O)N3CCOCC3)c2)cc1,-70.3%
2,CCCC12CN3CCN(CC(C3)/C1=N\NC(=O)c1ccccc1N)C2,-4.19%
3,CCC1CCCCN1Cc1ccc(OC)c(C)c1C (centres unmarked),-31.2%
4,O=c1n(-c2ccc(Br)cc2)cnn1-c1ncccc1[N+](=O)[O-],-22.1%
5,COc1ccc(-n2nc(C(=O)NCC(=O)NCc3ccccc3OC)c3ccccc3c2=O)cc1,-69.5%
6,O=C(c1ccc(F)c(S(=O)(=O)N2CCOCC2)c1)N1CCN(c2ccc(F)cc2)CC1,-60.5%
7,O=C(NC1CC1)C1CCN(C2CCN(C(=O)Cc3ccc(F)cc3)CC2)CC1,-2.99%
8,OCC(CO)(CO)n1cnnn1,12.3%
9,CC(C)Oc1ccc(CN2CCC(n3nccc3NC(=O)C3CC3)CC2)cc1,-79.4%
10,CCN(Cc1ccncc1)C(=O)c1cc(COc2ccc(F)cc2Cl)on1,-44%
11,CC(=O)N1CC[n+]2c(-c3ccc(Cl)cc3)csc21.[Br-],-1.19%
12,CC(C)NC(=O)COC(=O)c1cccc(NS(=O)(=O)/C=C/c2ccccc2)c1,-18%
13,O=C(CCc1nc(-c2ccccc2F)no1)NCCN1CCOCC1,6.22%
14,O=C(C1CCC(=O)N(C2CCCC2)C1)N1CCN(c2ccccc2Cl)CC1 (centres unmarked),-15.8%
15,COc1ccc2nc(NC(=O)C3CC(=O)N(c4ccccc4)C3)sc2c1 (centres unmarked),-51.7%
16,COc1ccccc1N(C)S(=O)(=O)c1ccc(C(=O)NCc2ccc3c(c2)OCO3)cc1,4.2%

row,Compound,"hERG current change (%, negative = inhibition) at 10uM"
1,CCOc1ccc(-n2cnnn2)cc1S(=O)(=O)N1CCCCC1,-10.1%
2,CC1CC(C)CN(CCOc2ccc(Cl)cc2Cl)C1.O=C(O)C(=O)O (centres unmarked),-67.3%
3,Cc1ccccc1C(O)(Cc1ccccc1)C1CN2CCC1CC2.Cl (centres unmarked),-55.2%
4,O=C(O)c1cc(-c2ccc(/C=C3\NC(=O)N(c4ccc(Cl)cc4)C3=O)o2)ccc1Cl,7.5%
5,COc1ccc(CCNC(=O)C2=CC=CN3CCS(=O)(=O)N=C23)cc1,-7.92%
6,CC1CCCC/C1=N/Nc1ccc([N+](=O)[O-])cc1[N+](=O)[O-] (centres unmarked),-1.11%
7,Nc1c(C=C2C=CC(=O)C=C2)c(=O)nc2sc(CC(=O)N3CCCC3)nn12,8.79%
8,C=CCN(CC=C)C(=S)Nc1ccc(OC)c(OC)c1,10.3%
9,Cc1cccc(/C=N/NC(=O)Cc2ccc(Cl)cc2)c1O,18.6%
10,Cl.c1ccc2c(N3CCOCC3)c3c(nc2c1)CCC3,-35.2%
11,CCN(CC)CCCNC(=O)C1CCC(=O)N(c2ccc(OC)cc2)C1c1ccc(F)cc1 (centres unmarked),1.14%
12,COc1ccc(-n2nc(C(=O)NCC(=O)NCCCN3CCOCC3)c3ccccc3c2=O)cc1Cl,-12.6%
13,O=S(=O)(c1ccc(S(=O)(=O)n2cnc3ccccc32)cc1)N1CCCCCC1,3.15%
14,Cc1cc(NC(=O)C(C)SCC(=O)Nc2ccccc2N2CCCC2)no1 (centres unmarked),15.1%
15,Br.CCCCN1C2=NCCCN2c2cc(C)c(C)cc21,-65.4%
16,CC(C)CCn1c(NCCN(C)C)nc2c1c(=O)[nH]c(=O)n2C,-23.2%
